Rows were chosen to be rich in hits. Some 3.2% of all compounds tested hit in one or more screens of this group.
TcdB GH inh: blocks C. difficile toxin B glycohydrolase activity; 350,000 tested, 0.24% active; P18177; TcdB glycohydrolase enzymatic assay, plate reader; inhibition, % at 9.99 µM; in the data active = inhibition above about 10%
Y pestis TopoI: blocks Yersinia pestis topoisomerase I activity | activity, % at 10 µM | Y. pestis Topo-I cleavage product accumulation, plate reader | 360,000 tested, 0.064% active; in the data active = activity above about 50%, passing the limit was not always enough
Mtb FBA inh: inhibitors of M. tuberculosis fructose-bisphosphate aldolase; purified M. tuberculosis FBA, fluorescence read-out; inhibition, % at 1 µM; 360,000 tested, 2.3% active; AID 588726;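 also: 0% = vehicle and 100% = reference inhibitor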
Target sequence (P9WQA3 whole entry, looked up): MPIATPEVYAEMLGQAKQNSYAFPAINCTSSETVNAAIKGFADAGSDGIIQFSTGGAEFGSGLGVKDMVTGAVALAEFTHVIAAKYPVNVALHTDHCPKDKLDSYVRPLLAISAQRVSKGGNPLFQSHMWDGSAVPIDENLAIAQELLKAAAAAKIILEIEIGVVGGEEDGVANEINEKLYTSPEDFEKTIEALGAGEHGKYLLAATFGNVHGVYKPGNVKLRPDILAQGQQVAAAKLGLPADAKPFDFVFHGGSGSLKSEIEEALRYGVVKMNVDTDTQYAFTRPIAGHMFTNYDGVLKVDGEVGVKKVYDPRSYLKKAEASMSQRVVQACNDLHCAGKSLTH
GDH-TPI counter-1: GDH-TPI coupled enzyme inhibition counter-screen. GDH-TPI coupled enzyme counterscreen, NADH absorbance. 360,000 tested, 1.2% active. inhibition, % at 4.8 µM; in the data active = inhibition above about 30%;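 also: 0% = DMSO wells and 100% = wells lacking the enzyme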
PrPC surface inh: inhibitors of human cell surface prion protein PrPC; TR-FRET read-out; inhibition, % at 13.8 µM; 370,000 tested, 0.43% active; P04156; in the data active = inhibition above about 24%; also: 0% = median of the test wells and 100% = reference compound wells
Mtb FBA inh conf: confirmation of M. tuberculosis fructose-bisphosphate aldolase inhibitors | shares compounds with Mtb FBA inh | purified M. tuberculosis FBA, fluorescence read-out | inhibition, % at 1 µM | 5,600 tested, 78% active | AID 651616;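 also: 0% = vehicle wells and 100% = reference inhibitor wells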
GDH-TPI counter-2: inhibits GDH-TPI coupling enzymes, flagging Mtb FBA hits. 5,600 tested, 81% active. inhibition, % at 1 µM. AID 652141. shares compounds with Mtb FBA inh. GDH-TPI coupled enzyme counterscreen, fluorescence; in the data active = inhibition above about 10%
The depositor's hits bear a star. Rule as the data show it, unless noted: active = inhibition above about 27%; inactive = the rest.

Results for CNC1(c2ccccc2Cl)CCCCC1=O (configuration not stated) ?
TcdB GH inh: 1; Y pestis TopoI: 1; Mtb FBA inh: 27*; GDH-TPI counter-1: -5; PrPC surface inh: 4; Mtb FBA inh conf: 58*; GDH-TPI counter-2: 36*

What do the screens show for `CC(C)Sc1nc(NCc2ccco2)c2c3c(sc2n1)COC(C)(C)C3`?
Y pestis TopoI: -1; Mtb FBA inh: 85*; GDH-TPI counter-1: 9; PrPC surface inh: 0; Mtb FBA inh conf: active; GDH-TPI counter-2: active

What do the screens show for `NC(=O)C1(N2CCCCC2)CCN(C(=O)c2cccn3c(=O)c4cc(Cl)ccc4nc23)CC1`?
Y pestis TopoI: 30; Mtb FBA inh: 40*; GDH-TPI counter-1: 29; PrPC surface inh: -17; Mtb FBA inh conf: -2; GDH-TPI counter-2: -6

How did CCOc1ccc2oc(C(=O)OCC(=O)N3CC(C)OC(C)C3)c(C)c2c1 (configuration not stated) do in these assays?
TcdB GH inh: -4; Y pestis TopoI: 7; Mtb FBA inh: 46*; GDH-TPI counter-1: 5; PrPC surface inh: -3; Mtb FBA inh conf: active; GDH-TPI counter-2: active

Results for CCCOc1ccc(-c2cc(C(=O)NCC3CCCO3)c3ccccc3n2)cc1 (configuration not stated) ?
TcdB GH inh: 1; Y pestis TopoI: 10; Mtb FBA inh: 28*; GDH-TPI counter-1: 14; PrPC surface inh: 5; Mtb FBA inh conf: 177*; GDH-TPI counter-2: 154*

How did CC1CCCCN1Cc1c(O)ccc2c(=O)c(-c3ccc(Cl)cc3Cl)coc12 (configuration not stated) do in these assays?
TcdB GH inh: 0; Y pestis TopoI: 9; Mtb FBA inh: 62*; GDH-TPI counter-1: 18; PrPC surface inh: -10; Mtb FBA inh conf: active; GDH-TPI counter-2: active

What do the screens show for `COc1ccccc1Oc1c(C)oc2cc(OC(=O)c3ccco3)ccc2c1=O`?
Y pestis TopoI: 24; Mtb FBA inh: 55*; GDH-TPI counter-1: 14; PrPC surface inh: 6; Mtb FBA inh conf: 119*; GDH-TPI counter-2: 111*

Results for CCCCNc1c(-c2ccc(SC(C)CC)c(OC)c2)nc2ccc(C)cn12 (configuration not stated) ?
TcdB GH inh: 0; Y pestis TopoI: 32; Mtb FBA inh: 48*; GDH-TPI counter-1: 14; PrPC surface inh: 12; Mtb FBA inh conf: 35*; GDH-TPI counter-2: 27*

What do the screens show for `COc1ccc2oc(C(=O)OCC(=O)N(CCC#N)c3ccccc3)c(C)c2c1`?
TcdB GH inh: 3; Y pestis TopoI: 11; Mtb FBA inh: 39*; GDH-TPI counter-1: -1; PrPC surface inh: 2; Mtb FBA inh conf: 1; GDH-TPI counter-2: -5

What do the screens show for `CNc1ccccc1C(=O)OCC(=O)Nc1ccc2c(c1)OCO2`?
TcdB GH inh: 1; Y pestis TopoI: 4; Mtb FBA inh: 53*; GDH-TPI counter-1: 2; PrPC surface inh: 2; Mtb FBA inh conf: 101*; GDH-TPI counter-2: 69*

Results for Cc1noc(C)c1S(=O)(=O)N(C)C[C@H]1Oc2ccc(NS(=O)(=O)c3ccccc3)cc2CC(=O)N([C@H](C)CO)C[C@@H]1C ?
TcdB GH inh: -1

What do the screens show for `O=C(Nc1c(-c2ccccc2)nc2ccccn12)c1ccccc1`?
TcdB GH inh: 0; Y pestis TopoI: 2; Mtb FBA inh: -1; GDH-TPI counter-1: 1; PrPC surface inh: 2

What do the screens show for `O=c1[nH]c(-c2ccccc2)cs1`?
TcdB GH inh: 0; Y pestis TopoI: -2; Mtb FBA inh: -4; GDH-TPI counter-1: 7; PrPC surface inh: -4

Results for CCOC(=O)CC(=O)CSc1nc2c(c(C)c1C#N)CCC2 ?
Y pestis TopoI: -1; Mtb FBA inh: 31*; GDH-TPI counter-1: 3; PrPC surface inh: 1; Mtb FBA inh conf: 82*; GDH-TPI counter-2: 47*

Results for O=S(=O)(c1ccc(F)cc1)N1CCCCN2[C@@H](CO)[C@@H](c3ccc(C#CC4CCCC4)cc3)[C@@H]2C1 ?
TcdB GH inh: -2

What do the screens show for `Cc1oc(/N=C/c2ccc(O)cc2O)c(C#N)c1C`?
TcdB GH inh: 1; Y pestis TopoI: -3; Mtb FBA inh: 71*; GDH-TPI counter-1: 18; PrPC surface inh: -3; Mtb FBA inh conf: active; GDH-TPI counter-2: active

How did Cc1nc(N2CCN(C(=O)c3ccco3)CC2)c(C#N)c2c1CCCC2 do in these assays?
TcdB GH inh: 2; Y pestis TopoI: 12; Mtb FBA inh: 38*; GDH-TPI counter-1: 11; PrPC surface inh: -4; Mtb FBA inh conf: 98*; GDH-TPI counter-2: 83*

What do the screens show for `O=C(C[C@@H]1C[C@@H]2c3cc(NC(=O)Nc4ccccc4F)ccc3O[C@@H]2[C@H](CO)O1)NCC(F)(F)F`?
TcdB GH inh: 0

How did COc1cc(C#Cc2c(C=O)n(C)c3ccccc23)cc(OC)c1 do in these assays?
TcdB GH inh: 1; Y pestis TopoI: -2; Mtb FBA inh: 6; GDH-TPI counter-1: 15; PrPC surface inh: 3

How did CCCNC(=O)C[C@H]1CC[C@H]2[C@H](COc3ccc(NC(=O)Nc4c(C)noc4C)cc3C(=O)N2C)O1 do in these assays?
TcdB GH inh: 0

Results for Cc1ccc(NC(=O)/C=C2\NC(=O)CS2)cc1 ?
TcdB GH inh: 0; Y pestis TopoI: -12; Mtb FBA inh: -1; GDH-TPI counter-1: 16; PrPC surface inh: 5

How did CN(C)CCCNC(=O)/C=C/c1ccc2c(c1)OCO2 do in these assays?
Y pestis TopoI: 5; Mtb FBA inh: 8; GDH-TPI counter-1: 21; PrPC surface inh: 3

Results for CCCCn1nnnc1NCc1ccc(N2CCCC2)cc1 ?
Y pestis TopoI: 1; Mtb FBA inh: -1; GDH-TPI counter-1: 10; PrPC surface inh: -7

Results for C[C@@H]1CN([C@@H](C)CO)C(=O)c2cc(NC(=O)CCN3CCOCC3)ccc2O[C@H]1CN(C)Cc1ccccc1 ?
TcdB GH inh: -1

What do the screens show for `CNC(=O)C[C@@H]1CC[C@@H]2[C@@H](COc3ccc(NC(=O)c4ccccc4Cl)cc3C(=O)N2C)O1`?
TcdB GH inh: 1

How did COc1cccc(-c2ccc([C@H]3[C@@H](CO)N4CCCCN(C(=O)NC(C)C)C[C@H]34)cc2)c1 do in these assays?
TcdB GH inh: 0

How did CN(C)c1ccc(CNC(=O)C2(C)Cc3c(-c4ccc(N(C)C)cc4)ccnc3O2)cc1 (configuration not stated) do in these assays?
TcdB GH inh: -1; Y pestis TopoI: 25; Mtb FBA inh: 46*; GDH-TPI counter-1: 30; PrPC surface inh: 8; Mtb FBA inh conf: 58*; GDH-TPI counter-2: 50*

Results for C[C@@H]1CN([C@H](C)CO)C(=O)Cc2cc(NC(=O)C3CC3)ccc2O[C@@H]1CN(C)Cc1ccc(C(=O)O)cc1 ?
TcdB GH inh: 1

Assay outcomes (PubChem BioAssay)
